# Screening data from PubChem.
# AMA1-RON2 inh – AMA1-RON2 (P. falciparum) interaction inhibition. AlphaScreen AMA1-biotinylated RON2 peptide binding. AID 720542. 360,000 compounds, 0.2% hits. Potency, µM (highest dose often 58.2 µM), without a hit: top-dose activity change, negative = inhibition, most hits filed as inhibitors;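 further: 0% = vehicle wells and -100% = peptide control; nearly all actives have a fitted effect of over 45% in size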
#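 AMA1 (3D7) with his tag at 25 nM final met compounds first, then biotinylated RON2 peptide at 25 nM; detection used donor plus acceptor beads, 10 µg/mL apiece, read by AlphaScreen after 30 min at room temperature.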
# HCV inhibitor – HCV inhibition. Huh7.5.1 HCVcc-Cre infection, luciferase reporter, 44 h. 340,000 compounds, 3.4% hits. Potency, µM (highest dose often 41.8 µM), for inactives: at the top dose activity change, negative = inhibition, usual class: inhibitors. AID 651820
#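 Infectious HCV cell culture screen: compound-treated cells (1,000/well, pre-plated 4 h) are infected with HCVcc-Cre at roughly 0.5 moi and grown 44 h. Infection is quantified by luciferase signal after 15 min substrate incubation at room temperature.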
# Pf growth 48h – P. falciparum growth inhibition at 48 hours (one generation); P. falciparum luciferase growth in erythrocytes, 48 h; Potency, µM (series often up to 28.7 µM), without a hit: top-dose activity change, negative = inhibition, most hits filed as inhibitors; 310,000 compounds, 5.9% hits
#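 Compounds are pin-transferred into medium, infected erythrocytes (2% hematocrit, 0.1% parasitemia final) are added, and plates sit one parasite generation at 37 C in 5% CO2. Detection reagent is then added and luminescence measured.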
# Pf growth 96h – P. falciparum growth inhibition at 96 hours; P. falciparum luciferase reporter growth, 96 h; 320,000 compounds, 6.9% hits; AID 504834; Potency, µM (highest dose often 28.7 µM), without a hit: top-dose activity change, negative = inhibition, most hits filed as inhibitors
#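 Plates of compound plus infected erythrocytes (2% hematocrit, 0.05% parasitemia final) incubate 96 hours, 37 C, 5% CO2. Detection reagent added; reduced luminescence from the parasites' luciferase reporter flags inhibition.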
# Starred values were filed as active, the others as inactive; ? = inconclusive; nt = no result shown; [ ] = another dose, or the depositor's remark. Hits are enriched below; roughly 11% of the tested compounds scored in any of these assays. The call rests on the fitted dose curve; in most records, active means well fitted curve in the direction sought with a large enough effect; inconclusive means small, poorly fitted or top-dose-only effect, or another doubt; inactive means no such curve, though single readings can be large; an effect the other way counts as inactive or inconclusive. Unless noted, on the % scale 0 is the no-effect control and ±100 the full control effect; potency means the concentration at half of the fitted maximal effect.
SMILES,AMA1-RON2 inh,HCV inhibitor,Pf growth 48h,Pf growth 96h
C[C@]12CC[C@H]3C(CCC4(O)CC(O)CC[C@]34C=O)C1=CC[C@H]2c1ccc(=O)oc1 (some centres undefined),7%,-17%,-11%[0.00184 µM],-23%
Cc1ccc(S(=O)(=O)NCCCCCC(=O)Nc2nccs2)cc1,-18%,-13%,13µM*,5%
O=C(CN(Cc1ccc(Cl)cc1)C(=O)CNS(=O)(=O)c1ccccc1)NCC1CCCO1 (centres undefined),-5%,-3%,-22%,-4%
COc1ccccc1-n1c(SCC(=O)N2CCCC2)nnc1-c1ccccc1,-3%,19%,-7%,21%
O=C(COc1coc(CN2CCCc3ccccc32)cc1=O)Nc1ccccc1,9%,?,?,?
CCc1nnc(NC(=O)C(C)Sc2ccccc2)s1 (centres undefined),-4%,12%,nt,-22%
CC(C)OCCCNC1=C(Cl)C(=O)c2ccccc2C1=O,20µM*,-4%,2.9µM*,4.1µM*
CCc1nc2c(OCCn3cccc3)cccn2c1N(C)C(=O)c1ccc(OC)cc1,-15%,nt,nt,nt
COC(=O)[C@@]12C[C@@H](CC(=O)N3CCCC3)C(=O)N(Cc3ccccc3)C1=CCC(C)(C)C2,-3%,nt,nt,nt
COc1ccc(NC(=O)CCc2nnc3ccc(NCc4ccco4)nn23)cc1OC,11%,12%,-19%,?
CCOc1ccc(NC(=S)N(CCCN2CCOCC2)Cc2cn(C)c3ccccc23)cc1,?,10µM*,?,?
COc1ccc(Cl)cc1NC(=O)c1cc(S(=O)(=O)N2CCCC2)cn1C,13%,11µM*,-28%,30%
Fc1cccc(F)c1/C=C/c1ccc2ccccc2n1,7%,-8%,88%,126%
Cc1cc(Cl)ccc1OCC(=O)N(Cc1ccco1)C1CCS(=O)(=O)C1 (centres undefined),-1%,8%,-28%,?
CCNC(=O)C12CCC(C)(C(=O)O1)C2(C)C (centres undefined),0%,5%,17%,15%
C[C@]12CC[C@@H]3c4cc(O)c(O)cc4CC[C@H]3[C@@H]1CC[C@@H]2O,?,13µM*,nt,nt
CCO[C@@H]1OC(C(=O)N2CCN(Cc3ccc4c(c3)OCO4)CC2)=C[C@H](c2ccc(C(F)(F)F)cc2)[C@H]1CCCO,4%,?,1.5µM*,2.3µM*
Cc1ccc2nc(SCC(=O)Nc3cc([N+](=O)[O-])ccc3F)[nH]c2c1,-5%,?,-1%,-28%
C[C@H](NC(=O)c1ccc(Cl)cc1)C(=O)NNC(=O)c1cccs1,23%,12%,-17%,5%
O=C(O)CCCCCNC(=O)c1cccc(Br)c1,-4%,22%,1%,17%
O=c1[nH]ncn1-c1ccccc1C(F)(F)F,2%,3%,-6%,26%
Cc1cccc(C)c1N=C1NN=C(c2ccccc2F)CS1,49%,?,-2%,?
CCOc1ccc(NC(=O)CSc2nnc(C3CC3)n2N)cc1,6%,-11%,13%,1%
c1ccc(SCc2cn(C[C@H]3CC[C@@H]([C@@H]4CC[C@H](Cn5cc(CSc6ccccc6)nn5)O4)O3)nn2)cc1,-8%,?,-15%,15µM*
COc1cc(OC)cc(C(=O)N[C@H](C(=O)Nc2nc(-c3cc(OC)ccc3OC)cs2)C(C)C)c1,-26%,?,-16%,?
SMILES,AMA1-RON2 inh,HCV inhibitor,Pf growth 48h,Pf growth 96h
CC(=O)c1c(C)n(CCc2ccc(Cl)cc2)c2ccc(O)cc12,12%,9%,11%,5.9µM*
Cc1cc(C(=O)NNC(=O)c2cccs2)c(C)o1,9%,17%,32%,-1%
N#CCC(=O)Nc1ccc(C(=O)N2CCN(S(=O)(=O)c3ccc4ccccc4c3)CC2)cc1,-2%,14%,15µM*,?
CC1Cc2nc(SCC(=O)NCC3CCCO3)n(Cc3ccccc3)c(=O)c2S1 (centres undefined),3%,11%,15µM*,33%
O=C(Nc1ccc(Cl)c(C(F)(F)F)c1)C1Cc2c(-c3ccccc3)ccnc2O1 (centres undefined),-6%,nt,nt,nt
CCCNC(=O)c1ccccc1NS(=O)(=O)c1ccc2c(c1)OCCO2,19%,2%,9.3µM*,-16%
COc1cc(/C=C/C(=O)OCC(=O)Nc2c(C)n(C)n(-c3ccccc3)c2=O)cc(OC)c1OC,20%,8%,?,10µM*
CCOc1ccc(C(=O)N[C@H](C(=O)Nc2cccc(S(=O)(=O)N3CCCCC3)c2)C(C)C)cc1,7%,?,?,10µM*
Cc1ccc(C2(c3ccc(C)cc3)CC2C(=O)Nc2ccc([N+](=O)[O-])cc2O)cc1 (centres undefined),?,3.5µM*,0.83µM*,0.66µM*
COc1ccc(Cl)cc1NC(=O)C(C)N1CCN(C/C=C/c2ccccc2)CC1 (centres undefined),?,?,nt,12µM*
CN1CCN(C(CNC(=O)C(=O)Nc2ccc3c(c2)OCCO3)c2ccc(F)cc2)CC1 (centres undefined),15%,?,?,?
CN(C)c1ccc(C(=O)Nc2ccc(S(=O)(=O)NC3=NCCCCC3)cc2)cc1,-26%,-22%,?,12µM*
CC(C)NC(=O)C1C(c2ccc(C(F)(F)F)cc2)=Nc2ccccc2N1C(=O)c1cc2ccccc2[nH]1 (centres undefined),5%,nt,nt,nt
Cc1ccc(C)c(S(=O)(=O)N2CCCCC2CCNC(=O)C(=O)NCc2ccco2)c1 (centres undefined),-7%,11µM*,?,?
CCCCNS(=O)(=O)c1ccc2nc(-c3cccs3)cc(C(=O)NCC(OC)OC)c2c1,nt,0%[0.335 µM],?,?
O=C(NCC(=O)N1CCC(N2CCCCC2)CC1)C1CCCCC1,-16%,11%,9%,1.2µM*
Oc1ccc2ccccc2c1CN1CCN(c2ccccc2)CC1,-10%,10%,8.3µM*,?
CCc1cccc(NS(=O)(=O)c2ccc(-n3cccn3)cc2)c1,8%,-26%,26%,13µM*
Cc1cc2c(N=O)c(NO)ccc2[nH]1,21%,?,3.7µM*,41%
Cc1cnc(C(=O)Nc2cccc3ncccc23)cn1,22%,2%,2%,?
Cc1cc(C(C)(C)C)ccc1OCCn1ccnc1,-22%,?,nt,?
CC(C)(C)c1ccc(C(=O)N2CCN(CCNC(=O)C(=O)NCc3ccc(Cl)cc3)CC2)cc1,-4%,11µM*,-24%,147%
Cc1ccc(SCCCCN2C(=O)NC(C)(C)C2=O)cc1,1%,?,5%,45%
O=C1c2ccccc2NC(c2ccc3c(c2)OCO3)N1O (centres undefined),11%,-21%,-26%,0.37µM*
Cc1cccc(C)c1NC(=O)CSCc1cccc(CSCC(=O)Nc2c(C)cccc2C)n1,-14%,-2%,nt,5.2µM*
